According to PubChem BioAssay AID686979 (National Center for Advancing Translational Sciences (NCATS), 2013):
Hit rate of the full screen: of about 420,000 compounds, about 50,000 (12%) were called active. Roughly 26% stayed inconclusive and do not appear here. Calls come from the whole dose curve; as a rule, active = well fitted inhibition curve with a large enough effect; inconclusive = small, poorly fitted or top-dose-only effect; inactive = flat fitted curve, though single readings scatter. The entries come from a sample that favours actives as a whole. Entries that show only a call come without a potency.

assay: qHTS for Inhibitors of human tyrosyl-DNA phosphodiesterase 1 (TDP1): qHTS in cells in presence of CPT; details: chicken DT40 Tdp1-/-;hTDP1 cells + 20 nM CPT, ATP luminescence, 48 h; series mostly up to 46.2 µM; note: nearly all actives have a fitted effect of over 55% in size
Summary of the method: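 Chicken DT40 Tdp1-/- cells complemented with human TDP1, 400 cells/well, exposed to compounds plus 20 nM camptothecin for at least 48 h at 37 C; viability read as ATP content by CellTiter-Glo luminescence.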
Potency is the fitted concentration of half-maximal effect.

SMILES | Potency
CCOC(=O)C1=C(c2ccc(OC)cc2)C(=O)c2ccccc2C1=O | 1.16 µM (active)
N#Cc1nc(COc2ccc(Cl)cc2)oc1N1CCCC1 | inactive
O=C(Nc1cccc2cccnc12)c1ccc2sc([C@H]3C[C@H](O)[C@@H](CO)O3)nc2c1 | 18.4 µM (active)
CO/N=C(\C(=O)N[C@@H]1C(=O)N2C(C(=O)O)=C(COC(C)=O)CS[C@H]12)c1csc(N)n1 (stereo in doubt) | inactive
Cc1cc(NS(=O)(=O)c2ccc(NC(=O)c3cccnc3)cc2)nc(C)n1 | inactive
N[C@@H](Cc1ccccc1)C(=O)N1CCC(C(=O)NCC(=O)Nc2ccc(F)cc2)CC1 | inactive
CNC(=O)COc1ccc(S(=O)(=O)Nc2ccccc2)cc1 | inactive
O=c1oc2ccccc2c(=O)c2ccccc12 | inactive
CSc1n[nH]c(-c2ccco2)n1 | inactive
CCC(CO)Oc1cc(NC(=O)c2cccc(F)c2)c2ncn(C(C)C)c2c1 (centres undefined) | inactive
CCCCSc1ncnc2c1sc1nc(N3CCOCC3)c3c(c12)CCCC3 | inactive
COc1cc(NC(=O)CCn2nc(C)cc2C)cc(OC)c1OC | inactive
CC(=O)O[C@H]1CC[C@@]2(C)[C@@H](CC[C@@H]3[C@@H]2CC[C@]2(C)[C@@H](C(C)(C)O)C[C@@H]32)C1 | inactive
CCOC(=O)C1CCN(CC(=O)Nc2ccc(OC)c(S(=O)(=O)N3CCCCC3)c2)CC1 | inactive
CCc1cccc(NC(=S)N(CCN(C)C)C2CCN(C(C)C)CC2)c1 | inactive
O=C1CN(C(=O)c2ccccc2F)C(c2ccc(F)cc2)c2cc(F)ccc2N1 (centres undefined) | inactive
COc1ccc(Cn2c(=O)[nH]c3cc(C(=O)N4CCN(C(=O)c5ccco5)CC4)ccc3c2=O)cc1 | 11.2 µM (active)
COCCn1c(=O)[nH]c2cc(C(=O)NCc3cccnc3)ccc2c1=O | inactive
COC(=O)c1sccc1-n1cccc1C(=O)C(=O)N1CCCCC1 | inactive
CCOc1ncccc1C(=O)OCC(=O)c1c[nH]c2ccccc12 | inactive
CN(C)C(CNC(=O)Cc1ccc([N+](=O)[O-])cc1)c1ccccc1 (centres undefined) | inactive
CCn1cc(C(=O)NC2CCCCCC2)c(=O)c2cc(S(=O)(=O)N3CCCCC3)ccc21 | 29.1 µM (active)

SMILES | Potency
Cn1nc(C(F)(F)F)c2cc(NC(=O)OCC(C)(C)C)sc21 | inactive
COc1ccc(NC(=O)C2CCCN(S(=O)(=O)c3cccc4nonc34)C2)cc1Cl (centres undefined) | inactive
Cc1ccc(C(=O)CN2C(=O)NC3(CCOc4ccccc43)C2=O)s1 (centres undefined) | inactive
CCNc1nc(-c2cc3ccccc3o2)cs1 | inactive
CCCc1nc(SCC(=O)N2CCCC2)c2c(=O)n(C)c(=O)n(C)c2n1 | inactive
O=C(CC(NCc1cccnc1)C(=O)O)Nc1ccc(O)cc1 (centres undefined) | inactive
COCc1nnc(NC(=O)c2ccc3c(c2)OCO3)s1 | inactive
COc1ccc(CS(=O)/C(Cl)=C(/Cl)C(=O)Nc2ccc(OC)nc2)cc1 (centres undefined) | 0.0184 µM (active)
Cc1cc(C(=O)OC(C)C(=O)NC2CCCCC2C)c(C)o1 (centres undefined) | inactive
CCc1cccc(NC(=O)c2cnc(N3CCOCC3)c3ccccc23)c1 | 20.6 µM (active)
Cc1sc2nc(SCC(N)=O)n(C)c(=O)c2c1C | inactive
COc1ccc(C(=O)n2nc(-c3ccc(C)cc3)nc2N)cc1OC | 13 µM (active)
Cc1cc(C)c2c(Cn3ccnc3)cc(=O)oc2c1 | inactive
CCCC(C)C(=O)OCC(=O)Nc1c(Br)cc(C)cc1Br (centres undefined) | inactive
Cc1ccc2c(C)c(C(=O)N3CCN(c4ccncc4)CC3)oc2c1C | 23.1 µM (active)
COc1ccc(S(=O)(=O)N2C[C@H]3CON(C)[C@H]3C[C@H]2c2cccc(Br)c2)cc1 | inactive
CCc1ccccc1NC(=O)/C(=C/c1ccccc1)c1ccccc1 | 20.6 µM (active)
O=C(CCc1nnc2ccc(NCc3ccccc3Cl)nn12)NCC1CCN(C2CCCC2)C1 (centres undefined) | inactive
Nc1ccc2[nH]c(=S)sc2c1 | inactive
COc1ccc(/C=N/NC(=O)c2ccc3c(c2)OCCO3)c(OC)c1 | inactive
COc1ccc(NC(=O)C2CCCN(S(=O)(=O)c3c(C)[nH]c(=O)[nH]c3=O)C2)c(OC)c1 (centres undefined) | inactive
CCN(CC)c1ccc(NC(=O)CN2CCN(c3ccccn3)CC2)cc1 | inactive

SMILES | Potency
CCNC(=S)N(CCN(CC)CC)Cc1cc2cc3c(cc2[nH]c1=O)OCO3 | inactive
CCCCNC1(C#N)CCN(Cc2ccccc2)CC1 | inactive
O=C(O)c1ccccc1-c1ccccc1C(=O)NCc1cccnc1 | inactive
CCOC(=O)c1ccc(NC(=O)Cn2c(=O)n(-c3ccc(C)cc3)c(=O)c3c2cnn3C)cc1 | inactive
CCOc1ccccc1N1CN(Cc2ccccc2)CNC1=S | inactive
COc1ccc(-c2cc(C(=O)N3CCN(c4ccc(F)cc4)CC3)no2)cc1 | inactive
CCCNC(=O)c1c(N)n(-c2ccc(S(N)(=O)=O)cc2)c2nc3ccccc3nc12 | inactive
COc1ccc(-c2nc3ccccc3o2)cc1NC(=O)c1cc([N+](=O)[O-])ccc1N1CCOCC1 | inactive
O=C(NCc1ccc(Cl)cc1)C1CCN(S(=O)(=O)c2cccs2)CC1 | 11.6 µM (active)
O=c1[nH]c(/C=C/c2cccc(Br)c2)nc2ccccc12 | inactive
Cc1ccc(OC(=O)CSc2nnc(-c3cccs3)o2)cc1 | inactive
O=C(Nc1cc(S(=O)(=O)N2CCOCC2)ccc1Cl)c1cc(=O)c2ccccc2o1 | 11.6 µM (active)
COc1cc(NC(=O)CSC(=S)N2CCCC2)c(OC)cc1Cl | 29.1 µM (active)
Cc1ccc(NC(=O)N2CCC(O)(c3cccnc3)CC2)cc1 | inactive
CCc1ccc(CN2C(=O)c3ccccc3C2C(=O)NCC2CCCO2)cc1 (centres undefined) | inactive
Cc1ccsc1C(=O)NCCc1ccco1 | inactive
O=C(CSc1nc(O)c(Cc2ccccc2)c(=O)[nH]1)Nc1nc2c(s1)CCCC2 | inactive
O=C(NCCCn1ccnc1)C1CCCN(S(=O)(=O)c2cc(Cl)ccc2Cl)C1 (centres undefined) | inactive
CC(C(=O)NCCc1ccc(S(N)(=O)=O)cc1)N1C(=O)CC(C)(C)Sc2ccccc21 (centres undefined) | inactive
Cc1cc(F)ccc1NS(=O)(=O)c1ccc(-n2cccn2)cc1 | 14.6 µM (active)
